HPGD block: qHTS Assay for Inhibitors of HPGD (15-Hydroxyprostaglandin Dehydrogenase); purified HPGD, NADH fluorescence kinetic, PGE2 substrate; Potency, µM, for the others: top-dose activity change, negative = inhibition, actives largely listed as inhibitors; 15-hydroxyprostaglandin dehydrogenase [NAD(+)] (Homo sapiens), P15428; actives 4.3% (n = 150,000); active means well fitted inhibition curve with a large enough effect, not every such curve was filed as active; inconclusive means small, poorly fitted or top-dose-only effect, or another doubt; inactive means no such curve, though single readings can be large or run the other way; further: potency means the concentration at half of the fitted maximal effect
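NADH formation kinetics: reaction with 30 uM PGE2 and 1 mM NAD+ (final), 20 nM enzyme, Tris-HCl pH 8 with Tween 20, after 15 min compound preincubation at room temperature. Fluorescence change, last versus first of five reads.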
ALDH1A1 inh: qHTS Assay for Inhibitors of Aldehyde Dehydrogenase 1 (ALDH1A1). Aldehyde dehydrogenase 1A1 (Homo sapiens), P00352. Purified ALDH1A1, NADH fluorescence, propionaldehyde substrate. Potency, µM (series often up to 75.3 µM), without a hit: at the highest dose activity, negative = inhibition, usual class: inhibitors. actives 7.3% (n = 220,000). AID 1030, 2008; active means well fitted inhibition curve with a large enough effect, not every such curve was filed as active; inconclusive means small, poorly fitted or top-dose-only effect, or another doubt; inactive means no such curve, though single readings can be large or run the other way;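 further: potency means the concentration at half of the fitted maximal effect; plate controls were no enzyme wells and a reference inhibitor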
GLA inh pH 4.5: qHTS Assay for Inhibitors of Human alpha-Galactosidase at pH 4.5. Alpha-galactosidase A (Homo sapiens), P06280. purified enzyme, 4-MU-alpha-Gal fluorescence, pH 4.5. activity change, negative = inhibition, % at 105 µM. 230,000 tested, under 10 active. AID 1467, 2008;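 further: 0% = full activity with enzyme and -100% = basal without enzyme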
Target sequence (P06280 whole entry, looked up): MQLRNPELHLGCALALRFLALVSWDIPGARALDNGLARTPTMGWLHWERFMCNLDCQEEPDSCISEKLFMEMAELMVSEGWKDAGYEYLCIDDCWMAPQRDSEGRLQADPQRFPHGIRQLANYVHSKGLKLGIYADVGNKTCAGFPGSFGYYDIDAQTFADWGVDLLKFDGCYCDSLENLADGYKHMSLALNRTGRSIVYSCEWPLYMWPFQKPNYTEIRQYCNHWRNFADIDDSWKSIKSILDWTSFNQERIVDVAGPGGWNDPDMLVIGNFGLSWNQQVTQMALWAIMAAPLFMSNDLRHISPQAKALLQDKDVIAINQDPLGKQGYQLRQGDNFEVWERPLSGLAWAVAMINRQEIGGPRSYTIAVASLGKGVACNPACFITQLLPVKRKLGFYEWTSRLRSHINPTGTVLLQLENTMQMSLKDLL
ALOX12 inhib: qHTS Assay for Inhibitors of 12-hLO (12-human lipoxygenase) | purified 12-hLO, xylenol orange hydroperoxide absorbance | Potency, µM (top dose mostly 57.1 µM), without a hit: top-dose activity change, negative = inhibition, usual class: inhibitors | actives 0.12% (n = 150,000) | AID 1452, 2008; further: potency means the concentration at half of the fitted maximal effect; nearly all actives have a fitted effect of over 55% in size
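Hydroperoxide formation by human 12-lipoxygenase from 40 uM arachidonic acid was followed colorimetrically via ferric-xylenol orange complex, using the 573/405 nm absorbance ratio. Enzyme concentration was 150 nM, with 30 min reaction at room temperature.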
PNC inhibitor: High Content Assay for Compounds that inhibit the Assembly of the Perinucleolar Compartment; actives 3.1% (n = 140,000); activity change (PNC), negative = inhibition, % at 10 µM; PC3M PTB-GFP, PNC prevalence imaging, 16 h; active compounds read low; AID 2417, 2010;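 active means readout at or below -70, meaning at least 70% loss of cells showing the perinucleolar compartment, a nuclear body marking cancer cells; inconclusive means readout between -30 and a set limit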;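 further: plate controls were DMSO wells for no effect and camptothecin positive control wells for full effect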
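PC3M cells stably expressing PTB-GFP, 750–1000 cells/well, treated 16 h at 37 °C with compound (23 nl of library stock), in duplicate. After paraformaldehyde fixation and Hoechst stain, imaged at 20x; PNC prevalence scored by image analysis.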
aGal spleen mod: qHTS Assay for Inhibitors and Activators of Human alpha-Galactosidase From Spleen Homogenate; Alpha-galactosidase A (Homo sapiens), P06280; Potency, µM (doses to about 80 µM), for the others: top-dose activity change, negative = inhibition, actives largely listed as inhibitors; actives 0.008% (n = 240,000); human spleen homogenate, 4MU-alpha-Gal fluorescence, 40 min;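 further: potency means the concentration at half of the fitted maximal effect; 0% = enzyme with vehicle and -100% = no enzyme basal signal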
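Spleen homogenate 1 ug + cpd (titration) + 4-MU-alpha-D-galactopyranoside 1 mM; 37C 40 min; 50 mM citrate/phosphate pH 5.0, 0.01% Tween-20; stop pH 10; fluorescence 365/440; AC50 via Hill.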
* hit, by the source's call; ? = inconclusive; · = no result shown; [ ] = another dose, or the depositor's remark. Sampled rows, rich in hits. Any-hit rate of the full collection: about 10%. Unless noted, the call rests on the fitted dose curve; in most records, active means well fitted curve in the direction sought with a large enough effect; inconclusive means small, poorly fitted or top-dose-only effect, or another doubt; inactive means no such curve, though single readings can be large; an effect the other way counts as inactive or inconclusive. Unless noted, on the % scale 0 is the no-effect control and ±100 the full control effect.

SMILES | HPGD block | ALDH1A1 inh | GLA inh pH 4.5 | ALOX12 inhib | PNC inhibitor | aGal spleen mod
CCc1ccc(-c2csc(-c3c[nH]c4ccccc34)n2)cc1 | ? | -3.0% | 1.8 | -29.8% | 10.9 | 7.5%
CCN(CC)c1ccc(C2N(C(=O)N3CCOCC3)CCN2S(=O)(=O)c2ccc(C)cc2)cc1 (stereo not drawn) | -2.6% | 7.94µM* | 2.1 | 1.6% | ? | 4.5%
CCOC(=O)CNC(=O)CSc1ncnc2c1cnn2-c1ccccc1 | -7.6% | -2.2% | -8.3 | 6.6% | 13.9 | 2.1%
CC(C)C(C)NC(=O)CN1C(=O)NC2(CCCc3ccccc32)C1=O (stereo not drawn) | · | 9.6% | -18.6 | · | · | 8.2%
C=CCn1c(=O)/c(=C2/SC(C)=C(C)N2CC)s/c1=C1/C(=O)N(CC)C(=S)N1c1ccccc1 | -6.6% | -4.9% | 2.0 | -4.1% | ? | -2.2%
O=C(O)C(Cc1c[nH]c2ccccc12)N1C(=O)C2C3c4ccccc4C(c4ccccc43)[C@@H]2C1=O (stereo partly drawn) | · | · | -2.4 | · | · | 1.9%
O=C(NC1CCCCC1NC(=O)c1ccco1)c1ccco1 (stereo not drawn) | -9.1% | 17.4% | -9.1 | 1.4% | -84.9* | 2.3%
C/C=C/c1ccc2oc(-c3ccc(O)cc3)c(C)c2c1 | ? | ? | -0.3 | · | · | 11.5%
CCCCC(O)(CCN1CCOCC1)c1ccc(Cl)cc1 (stereo not drawn) | -0.7% | 28.2µM* | -5.5 | 17.8% | 41.2 | 18.1%
CC(=O)c1ccc(NC(=O)C(C)Sc2ccccn2)cc1 (stereo not drawn) | · | ? | 6.5 | · | · | 6.8%
Cc1cc(=O)oc2cc(OC(=O)c3ccco3)ccc12 | · | -0.7% | 3.0 | · | · | -0.6%
Cc1cccc(C)c1N1CCN(C(=O)Cn2cncn2)CC1 | · | 12.6µM* | -1.0 | · | · | 1.2%
COc1ccc(C(=O)N2CCC3(CC2)CCN(c2ccccc2)CC3)cc1 | -11.6% | ? | · | -1.8% | · | -4.0%
C[C@H]1C=CC(=O)C[C@H]1c1c(F)cccc1Cl | · | · | · | · | · | 8.7%
CCSc1nc(O)c(C2OC(=O)c3c2ccc(OC)c3OC)c(=O)n1CC (stereo not drawn) | · | -8.2% | · | 0.9% | -121.8* | -2.2%
COc1ccc(N)cc1C#N | -14.0% | ? | -2.5 | 4.9% | 24.0 | -14.3%
COc1ccc(/C=N/NC(=O)CCn2cnc(-c3ccccc3)c2-c2ccccc2)cc1 | -5.2% | ? | -3.3 | -3.7% | -108.4* | -6.9%
CCn1nc(C)c(NC(=O)CSc2nnc(-c3ccco3)n2C)c1C | -1.0% | 0.4% | -8.2 | 1.8% | -3.0 | 4.6%
CC(C(=O)N1CCN(Cc2ccc3c(c2)OCO3)CC1)c1ccc([N+](=O)[O-])cc1 (stereo not drawn) | · | ? | -7.3 | · | · | -7.9%
CC(=Nc1cc(C(=O)c2ccccc2)ccc1N)C1=C(O)CC(C)(C)CC1=O | · | 7.94µM* | 0.9 | · | · | 0.2%
Fc1cccc(C[n+]2csc3ccccc32)c1 | 3.98µM* | 0.355µM* | -2.1 | -20.9% | 32.4 | 5.1%
COc1ccc(CN(Cc2ccc(C(=O)O)cc2)C(=S)Nc2ccccc2F)cc1OC | · | 12.6µM* | 3.0[21.1 µM] | · | · | -11.0%
CC(C)c1ccccc1OCCCCCNCCO | -21.8% | 17.8µM* | 3.5 | 2.6% | -6.4 | -1.4%

Assay outcomes (PubChem)
